Results filed as inconclusive are left out. A call without a number means that no potency is given here. Activity calls are given as the source filed them. Calls follow the shape of the dose curve; as a rule, active = well fitted cell-killing curve with a large enough effect; inconclusive = small, poorly fitted or top-dose-only effect, or effect the other way; inactive = no such curve, though single readings can be large or run the other way.
assay: Quantitative highthroughput screen to assess conditional lethalithy of SEM cells grown in Human Plasma-Like Medium with dialyzed fetal bovine serum (HPLM+ds) (AID 1963882); settings: SEM B-ALL cells in HPLM+ds, CellTiter-Glo viability, 48 h; series mostly up to 45.8 µM; also: nearly all actives have a fitted effect of over 35% in size
Source text: Assay Provider: Jason Cantor Ph.D.
Department of Biochemistry
University of Wisconsin-Madison, Madison, WI, USA
Chemical screening studies have identified drug sensitivities across hundreds of cancer cell lines but most putative therapeutics fail to translate. Discovery and development of drug candidates in models that more accurately reflect nutrient levels in human blood is a major challenge. Here we performed high-throughput screens in conventional versus Human Plasma-Like Medium (HPLM) to identify compounds that were "missed" when screening using the artificial culture condition. Sets of conditional anticancer compounds spanned phases of clinical development and included non-oncology drugs were assessed. […] We also traced conditional phenotypes for several chemotherapeutics to availability of HPLM-specific metabolites and confirmed others for compounds whose reported targets are encoded by nonessential genes. Our findings establish generalizable strategies for exploiting conditional lethality in HPLM to reveal therapeutic candidates and mechanisms of action in cancer cells.
Described herein are the results of each viability screens against three cell lines: NOMO1 (an acute myeloid leukemia cell line); P12-Ichikawa (a T-cell acute lymphoblastic leukemia); and SEM (a B-cell ALL). Each assay was screened using 3 different cell culture media: homemade human plasma-Like medium with 10% dialyzed fetal bovine serum (HPLM+ds); RPMI1640 with 10% untreated FBS and 5mM glucose (RPMI+s); and RPMI1640 with 10% dialyzed fetal bovine serum and 5 mM glucose (RPMI+ds).
PROTOCOL TABLE (as described by Inglese J, Shamu CE and Guy RK. 2007)
SEQUENCE No. (e.g., 1, 2, 3, etc.); […] (e.g., Cells, Incubation, Reagent, etc.); VALUE and DESCRIPTION.
1; Cells; 5 uL; white, solid bottom 1536-well Greiner assay plate.
2; Compounds; 23 nL; Kalypsis pin tool (Wako USA) equipped with a 1536-well pin head to transfer to the assay plates.
3; Incubation; 48 hours; 37C incubation.
4; Reagent; 3 uL; CellTiter Glo (Promega).
5; Incubation; 5 min, room temperature
6; Detection; Luminescence, Viewlux PerkinElmer.
NOTES (numbers refer to Sequence numbers above)
1. Briefly, 5 ul of cell reagent was dispensed using a Multidrop Combi Dispenser. The NOMO1 and SEM cells were plated at 500 cells/well and the P12-Ichikawa line at 1000 cells/well.
2. After seeding the cells, 23 nL of MIPE 4.1 library compounds (in DMSO) were added to each plate using a Kalypsys 1536 Pintool dispenser. Bortezomib at final concentration of […] and DMSO were added to each plate as positive and negative controls respectively. For each screen, MIPE 4.1 compounds were added over an eleven-point concentration range […] in 3-fold dilutions.
3. Each plate was covered with a stainless steel gasketed lid to prevent evaporation and incubated for 48 hour at 37C, 95% relative humidity, and 5% CO2.
4-5. Three microliter CellTilter-GloTM luminescent substrate mix (Promega) reagent was added to the assay plate and incubated at room temperature for 5 min.
6. The luminescence signal was measured using a ViewLux (PerkinElmer) multiplate reader with a 2 second exposure time per plate. Data for each compound were normalized as percent viability such that measurements for DMSO and the empty well controls in each plate were defined as 100% and 0%, respectively.
Potency is read from the fitted curve at half-maximal effect.

| Structure (SMILES) | Potency |
| --- | --- |
| Cc1[nH]nc2ccc(-c3cncc(OC[C@@H](N)Cc4c[nH]c5ccccc45)c3)cc12 | 187 nM (active) |
| C[C@@H]1O[C@@H](O[C@@H]2C=C3CC[C@@H]4[C@@H](CC[C@]5(C)[C@H](c6ccc(=O)oc6)CC[C@@]45O)[C@@]3(C)CC2)[C@H](O)[C@H](O)[C@H]1O | 23.5 nM (active) |
| C[C@@H]1CC[C@H]2[C@@H](C)C(=O)O[C@@H]3O[C@@]4(C)CC[C@H]1[C@]32OO4 | inactive |
| COc1ccc2c(c1)[C@]13CCCCC1C(C2)N(C)CC3 (stereo not given in full) | inactive |
| C[C@]12Cc3cn[nH]c3C[C@@H]1CC[C@@H]1[C@H]2CC[C@@]2(C)[C@H]1CC[C@]2(C)O | inactive |
| C[C@]12CC[C@H]3[C@@H](CCC4=CC(=O)CC[C@@]43C)[C@H]1CC[C@H]2O | inactive |
| CNC(=O)c1ccc(N2C(=S)N(c3ccc(C#N)c(C(F)(F)F)c3)C(=O)C23CCC3)cc1F | inactive |
| CC(C)[C@H]1C(=O)N[C@H](CO)Cc2c[nH]c3cccc(c23)N1C | inactive |
| C[C@]12CC[C@H](O)CC1=CC[C@H]1[C@H]3CCC(=O)[C@@]3(C)CC[C@@H]12 | inactive |
| CC(C)N(CCNC(=O)CN1CCCC1=O)C(C)C | inactive |
| Cc1sc2c(c1C)C(c1ccc(Cl)cc1)=N[C@@H](CC(=O)OC(C)(C)C)c1nnc(C)n1-2 | 166 nM (active) |
| O=S(=O)(F)Cc1ccccc1 | inactive |
| COc1ccc2c(c1OC)CN1CCc3cc4c(cc3C1C2)OCO4 (stereo not given) | 1050 nM (active) |
| COc1cc(C(=O)N2CC[C@@H](O)[C@@H](N)C2)cc2nc(-c3cc4ccccc4n3CC3CC3)n(C)c12 | 1320 nM (active) |
| CC[C@@H]1[C@@H](C)O[C@@](O)([C@@H](C)[C@H](O)[C@H](C)[C@H]2OC(=O)C=CC=C[C@@H](C)[C@@H]([C@@H](C)[C@@H](O)[C@H](C)[C@@]3(O)C[C@H](O[C@H]4C[C@H](O)[C@H](O)[C@H](C)O4)[C@H](CC)[C@@H](C)O3)OC(=O)C=CC=C[C@@H]2C)C[C@H]1O[C@H]1C[C@H](O)[C@H](O)[C@H](C)O1 | 2350 nM (active) |
| O=C(Oc1ccc([N+](=O)[O-])cc1)N1CCN(Cc2cccc(Oc3ccccc3)c2)CC1 | inactive |
| COC[C@H]1OC(=O)c2coc3c2[C@@]1(C)C1=C(C3=O)C2CCC(=O)[C@@]2(C)C[C@H]1OC(C)=O (stereo not given in full) | inactive |
| C#C[C@]1(O)C=C[C@@H]2[C@@H]3CCC4=CC(=O)CC[C@@H]4[C@H]3CC[C@@]21CC | inactive |
| Cc1cc(SCc2sc(-c3ccc(C(F)(F)F)c(F)c3)nc2C)ccc1OCC(=O)O | inactive |
| C[C@]12CC[C@H]3[C@@H](CCC4=CC(=O)CC[C@@]43C)[C@H]1CC[C@H]2OC(=O)CCC1CCCC1 | inactive |

| Structure (SMILES) | Potency |
| --- | --- |
| CC(C)(C)c1cc(C=C(C#N)C#N)cc(Br)c1O | inactive |
| CCN1C[C@]2(OC(=O)c3ccccc3NC(C)=O)CC[C@H](OC)[C@@]34[C@H]5CC6[C@@H](OC)C[C@](O)(C(C[C@@H]23)[C@@H]14)[C@@]5(O)[C@@H]6OC | inactive |
| Cc1nc(-c2ccc(-c3ccc(C(=O)N4CCc5cc6c(cc54)C4(CCN(C)CC4)CO6)cc3)c(C)c2)no1 | inactive |
| O=c1[nH]c2ccc(Cl)cc2c(N[C@@H]2CN3CCC2CC3)c1-c1nc2ccccc2[nH]1 | 41.8 nM (active) |
| CC(=CCCC1=CCC(C2=CC(=O)OC2O)OC1O)CCC1=C(C)CCCC1(C)C (stereo not given) | inactive |
| CC=C(C)C(=O)O[C@H]1C(C)=C2[C@@H]3OC(=O)[C@@](C)(O)[C@@]3(O)[C@@H](OC(=O)CCC)C[C@](C)(OC(C)=O)[C@@H]2[C@@H]1OC(=O)CCCCCCC | 59 nM (active) |
| CCC1(c2ccc(N)cc2)CCC(=O)NC1=O (stereo not given) | inactive |
| C[C@@H]1[C@@H](CC(C[C@H]2O[C@@H]3O[C@]4(C)CC[C@@H]5[C@H](C)CC[C@@H]([C@H]2C)[C@@]35OO4)C[S+](=O)([O-])c2ccc(COC(=O)N(C)C)cc2)O[C@@H]2O[C@]3(C)CC[C@H]4[C@H](C)CC[C@@H]1[C@@]24OO3 (stereo not given in full) | 743 nM (active) |
| C1=C2CCCN[C@H]2[C@@H]2C[C@H]1[C@@H]1CCCCN1C2 | inactive |
| CCCC(C)(COC(N)=O)COC(=O)NC(C)C (stereo not given) | inactive |
| CNCC(O)c1ccc(O)cc1 (stereo not given) | inactive |
| C[C@]12CC[C@@H]3[C@@H](CCC4=CC(=O)CC[C@@H]43)[C@@H]1CC[C@@H]2OC(=O)CCc1ccccc1 | inactive |
| CCN(CC)C(=O)c1ccc(C2=CC3(CCNCC3)Oc3cccc(O)c32)cc1 | inactive |
| COc1ccc(C(=O)c2c(C)n(CCN3CCOCC3)c3cc(I)ccc23)cc1 | 20900 nM (active) |
| O=c1[nH]c2ccccc2n1C1CCN(Cc2ccc(-c3[nH]c4cc5ncnc5cc4nc3-c3ccccc3)cc2)CC1 | inactive |
| CCc1c(C(=O)C(N)=O)c2c(OCC(=O)O)cccc2n1Cc1ccccc1 | inactive |
| COc1cccc2c1[C@]13CCN(CC4CC4)[C@H](C2)[C@]1(OC)CCC(=O)C3 | inactive |
| O=c1cccc2n1CC1CNC[C@H]2C1 | inactive |
| COC[C@@H](NC(C)=O)C(=O)NCc1ccccc1 | inactive |
| CCCCCC[C@H]1C(=O)O[C@H](C)[C@H](NC(=O)c2cccc(NC=O)c2O)C(=O)O[C@@H](C)[C@@H]1OC(=O)CC(C)C | inactive |

— PubChem BioAssay (NCATS)
